# In PubChem BioAssay AID651947 (Broad Institute, 2012):
# Results with a measured potency or affinity are listed apart. Inconclusive results are not listed. Values without a mark were called inactive.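 The calls were made as follows: active = luminescence drop in HepG2 cells whose fitted half-effect dose is at most twice the top valid dose; inconclusive = flat curve with 30 to 70% signal loss, or unreliable fit; inactive = the rest.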
# Assay: cytotoxicity in HepG2 cells, dose response, cytotoxicity control, cell-based, plate reader, dry powder (AID 651947)
# Conditions: HepG2 viability, ATP luminescence (CellTiter-Glo), 48 h, stronger effect = lower value; at 26 µM unless noted
row,Compound,max activity
1,Cc1nnc(SCc2ccccc2)o1,-55.2% [at 0.195 µM]
2,Clc1ccccc1CSc1nnc(-c2ccccc2)o1,17.5% [at 0.195 µM]
3,c1ccc(-c2nnc(SCc3cscn3)o2)cc1,-61.2% [at 12 µM]
4,c1ccc(CSc2nnc(-c3cccnc3)o2)cc1,-26.9% [at 0.8 µM]
5,c1ccc(-c2nnc(SCCN3CCCC3)o2)cc1,-61.1% [at 0.8 µM]
6,Cc1ccc(-c2nnc(SCc3ccccn3)o2)cc1,-42.6% [at 0.38 µM]
7,c1ccc(-c2nnc(SCCN3CCOCC3)o2)cc1,-7.63% [at 0.38 µM]
8,Brc1ccc(CSc2nnc(-c3ccccc3)o2)cc1,32.4% [at 6 µM]
9,FC1(F)CN(CCSc2nnc(-c3ccccc3)o2)C1,-36.2% [at 0.8 µM]
10,O=C(Cc1ccccc1)c1nnc(-c2ccccc2)o1,-24.7% [at 0.8 µM]
11,O=S(=O)(Cc1ccccc1)c1nnc(-c2ccccc2)o1,-24.8%
12,Cc1ccc(CSc2nnc(-c3ccccc3)o2)cc1,15.4% [at 3 µM]
13,COCCOCCSc1nnc(-c2ccccc2)o1,-8.39% [at 1.6 µM]
14,CS(=O)(=O)c1ccc(-c2nnc(SCc3ccccc3)o2)cc1,-40.3%
15,FC(F)(F)CNCCSc1nnc(-c2ccccc2)o1,-10% [at 12 µM]
16,FC(F)(F)Oc1cccc(-c2nnc(SCc3ccccc3)o2)c1,-17.6% [at 0.195 µM]
17,CS(=O)(=O)c1cccc(-c2nnc(SCc3ccccc3)o2)c1,26.3% [at 0.8 µM]
18,FC(F)(F)Oc1cccc(CSc2nnc(-c3ccccc3)o2)c1,19.6% [at 0.38 µM]
19,O=C(Cc1ccccc1)C(C(=O)c1nnc(-c2ccccc2)o1)c1ccccc1 (stereo not given),-29.7%
20,c1ccc(CCc2nnc(-c3ccccc3)o2)cc1,27.6%
